IDE exosite FP: exo-site inhibitors of human IDE, primary screen, biochemical, fluorescence anisotropy, probe displacement; hit rate 6.3% among 17,000; z-score at 20 µM; purified IDE, FL-6b probe fluorescence polarization; hits give low values; Insulin-degrading enzyme (Homo sapiens), P14735;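 active = z-score of -3 or lower, meaning strong loss of probe binding signal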;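 note: His-tagged human IDE residues 42-1019 made in E. coli with 30 nM FL-6b probe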
* = called active by the depositor; ! = not active in a repeat. This is one part of a sample in which hits are shown more often than they occur.

SMILES | IDE exosite FP
COc1ccc(C#Cc2ccc([C@@H]3[C@@H](CO)N4C(=O)CN(C(=O)c5cccnc5)C[C@H]34)cc2)cc1 | 0.111
O=C1N[C@H](c2ccccc2)COCc2cn(nn2)CC[C@H]1Cc1ccc(C(F)(F)F)cc1 | 0.567
O=C(CN1CCOCC1)N1CCCCN2[C@H](CO)[C@H](c3ccc(C#Cc4ccccc4)cc3)[C@@H]2C1 | -12.9*
COc1cccc(NC(=O)Nc2ccc3c(c2)C(=O)N(C)C[C@H](OC)[C@H](C)CN[C@@H](C)CO3)c1 | -1.87
COc1ccccc1-c1ccccc1[C@@H]1[C@@H](CO)N(C(=O)C2CCC2)[C@H]1C#N | 2.69
CN(C)C(=O)c1ccc(-c2ccc(C3[C@@H]4CN(Cc5nccs5)C[C@H]3N4)cc2)cc1 (stereo partly drawn) | -2.04
Cc1cccc(-c2ccc([C@H]3[C@H]4CN(C(=O)Cc5ccccn5)CC(=O)N4[C@H]3CO)cc2)c1 | -4.49*
COc1cccc(CN2C[C@@H]3N[C@H](C2)C3c2ccc(-c3cccc(C#N)c3)cc2)c1 (stereo partly drawn) | 0.368
CCCNC(=O)N(C)C[C@H]1Oc2cc(C#C[C@H](C)O)ccc2S(=O)(=O)N([C@H](C)CO)C[C@H]1C | 1.31
O=C(Nc1ccccc1)N1CCCCN2[C@H](CO)[C@@H](c3ccc(C4=CCCCC4)cc3)[C@H]2C1 | 6.12
O=C1C[C@H](c2ccccc2)C(=O)N[C@@H](c2ccc(F)cc2)C/C=C\CCN1 | 1.11
COc1cccc(-c2ccc([C@H]3[C@@H](CO)N(C(=O)Cc4ccncc4)[C@H]3C#N)cc2)c1 | -4.79*
O=C(c1ccncc1)N1CCCCN2[C@H](CO)[C@H](c3ccc(-c4ccccc4)cc3)[C@@H]2C1 | 2.46
C[C@@H](NC(=O)C[C@H]1CC[C@H]2[C@@H](COC[C@H](O)CN2C(=O)Nc2cccc(Cl)c2)O1)c1ccccc1 | 0.295
N#C[C@H]1[C@@H](c2ccccc2-c2ccccc2F)[C@@H](CO)N1C(=O)C1CCOCC1 | 1.41
O=C(C[C@H]1CC[C@@H]2[C@H](COC[C@@H](O)CN2C(=O)Nc2ccc(F)cc2)O1)NC1CCC1 | 0.319
C/C=C/c1ccccc1[C@@H]1[C@H](C#N)N(S(=O)(=O)c2cccc(F)c2)[C@H]1CO | 1.19
OC[C@@H]1[C@@H](c2ccc(C#Cc3ccccc3)cc2)[C@@H]2CN(Cc3cncnc3)CCCCN12 | -6.42*
O=C(Nc1ccccc1F)N1CCCCN2[C@H](CO)[C@H](c3ccc(/C=C/c4ccccc4)cc3)[C@H]2C1 | -4.93*
COCC(=O)N1CCCCN2[C@H](C1)[C@@H](c1ccc(C#Cc3cccnc3)cc1)[C@@H]2CO | -0.141
Cc1ccccc1-c1ccc([C@@H]2[C@@H](CO)N3C(=O)CN(C(=O)c4cccnc4)C[C@H]23)cc1 | -2.95
CCC(=O)N1CC(=O)N2[C@H](CO)[C@@H](c3ccc(C#Cc4cccc(OC)c4)cc3)[C@H]2C1 | -4.25*
N#C[C@H]1[C@@H](c2ccc(/C=C/c3ccccc3)cc2)[C@@H](CO)N1C(=O)C1CCOCC1 | -1.3
COCC(=O)N1CC(=O)N2[C@@H](CO)[C@@H](c3ccc(C#Cc4cccnc4)cc3)[C@@H]2C1 | -0.854
O=C(c1cnccn1)N1CC(=O)N2[C@H](CO)[C@@H](c3ccc(C#CC4CCCCC4)cc3)[C@H]2C1 | 0.57
SMILES | IDE exosite FP
COc1ccc2c3c(n(C)c2c1)[C@@H](CO)N(C(=O)Cc1ccccc1)CC31CN(C)C1 | 1.03
C/C=C/c1ccc([C@H]2[C@@H](CO)N(Cc3ccc(F)cc3)[C@H]2CNC(C)=O)cc1 | 4.26
C/C=C/c1ccc([C@H]2[C@@H](CO)N3CCCCN(C(=O)NC4CCCC4)C[C@H]23)cc1 | 1.28
CC(C)NC(=O)N1CCCCN2[C@H](C1)[C@@H](c1ccc(Br)cc1)[C@@H]2CO | 2.69
O=C(c1ccncc1)N1CC(=O)N2[C@H](C1)[C@@H](c1ccc(/C=C/c3ccccc3)cc1)[C@@H]2CO | -5.98*
COc1ccc(-c2ccc([C@H]3[C@H](CO)N4C(=O)CN(C(=O)C5CCOCC5)C[C@@H]34)cc2)cc1 | -1.15
O=C1CCC(=O)N[C@@H](c2ccc(F)cc2)C/C=C\C[C@H](c2ccc(F)cc2)N1 | -0.837
O=C(Nc1ccc2c(c1)[C@@H]1C[C@@H](CC(=O)N3CCOCC3)O[C@@H](CO)[C@@H]1O2)Nc1ccccc1F | -1.39
Cc1ccccc1S(=O)(=O)N1CC(=O)N2[C@H](CO)[C@@H](c3ccc(C#Cc4ccccc4)cc3)[C@@H]2C1 | 0.0775
CN1CCN(C(=O)[C@@H]2[C@@H](CO)[C@@H]3Cn4c(ccc(-c5ccncc5)c4=O)[C@@H]3N2CC2CC2)CC1 | 1.2
O=C(c1ccncc1)N1CC(=O)N2[C@H](CO)[C@H](c3ccc(/C=C/c4ccccc4)cc3)[C@@H]2C1 | -9.51*
O=C(c1ccc2c(c1)OCO2)N1CC(=O)N2[C@H](CO)[C@@H](c3ccc(C#CC4CCCC4)cc3)[C@@H]2C1 | 2.46
COCCNC(=O)c1cc2c(c(-c3cccc(C4=CCCCC4)c3)n1)[C@H](CCO)N([S@@](=O)C(C)(C)C)C2 | 2.22

Compound activity as filed in PubChem BioAssay.
